The source holds several records for some structures; these can differ, active in one and inactive in another. The source made the active and inactive calls. How the source made its calls: active means hit-call score of the fitted dose curve at least 0.9, where 1 is the maximum; inactive means score below 0.9.
Each molecule was assayed on Cytochrome P450 4A22 (Homo sapiens) (UniProt Q5TCH4) (assay: LTEA_HepaRG_CYP4A22: Life Technologies and Expression Analysis (LTEA) Assay for Cytochrome P450 4A22 (CYP4A22) using HepaRG (AID 2283495)). Conditions: mRNA level, 48 h; actives raise or lower the signal.
Description: LTEA_HepaRG is a cell based, multiplexed-readout assay that uses HepaRG, a human liver cell line, with measurements taken at 48 hours after chemical dosing on a 96-well plate.LTEA_HepaRG_CYP4A22 is one of 102 assay component(s) measured in the LTEA HepaRG cell culture assay. It is a marker of NR mediated metabolism.Data from the assay component LTEA_HepaRG_CYP4A22 was analyzed into 1 endpoint. This assay endpoint, LTEA_HepaRG_CYP4A22, was analyzed with bidirectional fitting relative to DMSO as the negative control and baseline of activity. Using a type of inducible reporter, measures of mRNA induction for gain or loss-of-signal activity can be used to understand regulation of transcription factor activity. To generalize the intended target to other relatable targets, this assay endpoint is annotated to the cyp intended target family, where the subfamily is xenobiotic metabolism.
A total of 1060 chemcials from the ToxCast library were tested in eight-point concentration-response experiments. Cell culture and cytotoxicity assays were conducted at Thermo Fisher Scientific's Custom Services facility (Madison, WI). A single lot of human HepaRG cells (Thermo Fisher Scientific, Frederick, MD) was used for the cell culture experiments. 96-well format collagen type I coated plates of human HepaRG cells were prepared using established methods. Briefly, cryopreserved HepaRG cells were thawed, plated at a density of approximately 100,000 cells/well in HepaRG Thaw, Plate, and General Purpose media (HPRG770, Thermo Fisher Scientific), and incubated for 48 hours. 0.5% DMSO was selected as vehicle control to balance the requisite need of DMSO in HepaRG cultures to maintain differentiation (for example, baseline metabolism, proportions of hepatocytes vs. cholangiocytes), while enabling further hepatic receptor pathway activation (for example, PXR and CAR) in response to chemical exposure. 48 hours after plating, the culture medium was replaced with HepaRG Serum-Free Incudtion Media. Cells were exposed to each test chemical in duplicate and maintained in CO2 incubators for another 48 hours. Chemical plates were thawed to room temperature and 200x concentrations of treatment groups were prepared. 8-point conentration-reponse curves were made with the highest exposure at 100 uM, followed by half-log dilutions, all in 0.5% DMSO. Each test plate contained variouse controls, induction positive controls (1mM phenobarbital), cytotoxicity positive controls ([…] aflatoxin B1), vehicle controls (0.5% DMSO), and total lysis controls (0.5% DMSO). Cell morphology images were taken using an Essen IncuCyte FLR automated microscope, with six 96-well plates imaged in about 24 minutes. Images were captured and exported and JPEG files. Spent culture media was transfered to black-well plates for the LDH assay, and remaining media was sorted at -80 C for later use. Cells were treated with RLT buffer and frozen until shipped for gene expression analysis. Total RNA was isolated from the cell suspension in 75 uL of Buffer RLT (Qiagen, Germantown, MD 20874) by Quintiles/Expression Analysis (Durham, NC) using a custom isolation procedure. Total RNA from each plate well was transferred to a preamplification plate. Fluidigm's 96.96 Dynamic ArrayTM (Fluidigm, Amsterdam, the Netherlands) technology was used for gene expression analyses by quantitative reverse transcription polymerase chain reaction (qRT-PCR, performed by Quintiles/Expression Analysis, Durham, NC)89. Standard TaqManTM Assays (Applied Biosystems/ThermoFisher Scientific, Foster City, CA) were used to assess the expression of 93 genes selected based on their selectivity and sensitivity to important hepatic receptors known to be modulated by environmental chemicals; importance in human hepatocyte functionality; and hepatotoxicity. […]
`CCCCSP(=O)(SCCCC)SCCCC` was tested, and the AC50 was 68.1 µM (active).
With `CC(=NC#N)N(C)Cc1ccc(Cl)nc1` the outcome was “inactive”.
In the case of `O=c1ccc(=O)[nH][nH]1`, the outcome is reported as “inactive”.
With `CCCSP(=O)(OCC)SCCC` the outcome was “inactive”.
With `O=C(O)c1cc(Oc2ccc(C(F)(F)F)cc2Cl)ccc1[N+](=O)[O-]` the outcome was “inactive”.
With `CCc1cccc(CC)c1N(COC)C(=O)CCl` the outcome was “inactive”.
In the case of `CCOP(=S)(OCC)SCCSCC`, the outcome is reported as “inactive”.
In the case of `COc1cc(OC)nc(Sc2cccc(Cl)c2C(=O)O)n1`, the outcome is reported as “inactive”.
For `CCCOc1nn(C(=O)NS(=O)(=O)c2ccccc2C(=O)OC)c(=O)n1C`, the outcome was “inactive”.
In the case of `CCCCN(CC)c1c([N+](=O)[O-])cc(C(F)(F)F)cc1[N+](=O)[O-]`, the outcome is reported as “inactive”.
For `CCOP(=S)(OCC)Oc1ccc2c(C)c(Cl)c(=O)oc2c1`, the AC50 was 50 µM (active).
`CCCOCC(=Nc1ccc(Cl)cc1C(F)(F)F)n1ccnc1` was tested, and the AC50 was 15.8 µM (active).
In the case of `CC(COc1ccc(Oc2ccccc2)cc1)Oc1ccccn1` (stereo not given), the outcome is reported as “inactive”.
In the case of `CCc1cccc(C)c1N(C(=O)CCl)C(C)COC` (stereo not given), the outcome is reported as “inactive”.
For `CCOP(=O)(SC(C)CC)N1CCSC1=O` (stereo not given), the AC50 was 12.6 µM (active).
For `N#CSCSC#N`, the AC50 was 90.6 µM (active).
In the case of `CC(C1CC1)C(O)(Cn1cncn1)c1ccc(Cl)cc1` (stereo not given), the AC50 is reported as 44.9 µM (active).
`Nc1nc(N)nc(NC2CC2)n1` was tested, and the outcome was “inactive”.
For `CN(C)C(=O)Nc1cccc(C(F)(F)F)c1`, the outcome was “inactive”.
With `Cc1nn(-c2cc(NS(C)(=O)=O)c(Cl)cc2Cl)c(=O)n1C(F)F` the outcome was “inactive”.
`CN(C)[C@@H]1C(=O)C(C(N)=O)=C(O)[C@@]2(O)C(=O)C3=C(O)c4c(O)cccc4[C@@](C)(O)[C@H]3[C@H](O)[C@@H]12` was tested, and the outcome was “inactive” and the AC50 was 50 µM (active).
With `CCOP(=S)(OCC)Oc1cc(C)nc(C(C)C)n1` the outcome was “inactive”.
`CNc1cnn(-c2cccc(C(F)(F)F)c2)c(=O)c1Cl` was tested, and the outcome was “inactive”.
In the case of `CSc1nnc(C(C)(C)C)c(=O)n1N`, the outcome is reported as “inactive”.
`O=[N+]([O-])c1cc(C(F)(F)F)c(Cl)c([N+](=O)[O-])c1Nc1ncc(C(F)(F)F)cc1Cl` was tested, and the AC50 was 23.1 µM (active).
With `CCC(CC)Nc1c([N+](=O)[O-])cc(C)c(C)c1[N+](=O)[O-]` the outcome was “inactive”.
For `CCOP(=O)(OCC)Oc1cc(C)nc(C(C)C)n1`, the outcome was “inactive”.
With `CCNc1nc(Cl)nc(NC(C)(C)C#N)n1` the outcome was “inactive”.
`COP(=O)(OC)OC(Br)C(Cl)(Cl)Br` (stereo not given) was tested, and the outcome was “inactive”.
For `CC[C@H](C)[C@H]1O[C@]2(C=C[C@@H]1C)C[C@@H]1C[C@@H](C/C=C(\C)[C@@H](O[C@H]3C[C@H](OC)[C@@H](O[C@H]4C[C@H](OC)[C@@H](NC)[C@H](C)O4)[C@H](C)O3)[C@@H](C)/C=C/C=C3\CO[C@@H]4[C@H](O)C(C)=C[C@@H](C(=O)O1)[C@]34O)O2`, the AC50 was 7.23 µM (active).
`CCOC(=O)COc1cc(-c2nn(C)c(OC(F)F)c2Cl)c(F)cc1Cl` was tested, and the outcome was “inactive”.
With `CON=C(C(=O)OC)c1ccccc1CON=C(C)c1cccc(C(F)(F)F)c1` the outcome was “inactive”.
`CCOC(=O)CC(SP(=O)(OC)OC)C(=O)OCC` (stereo not given) was tested, and the outcome was “inactive”.
With `CCc1cnc(C2=NC(C)(C(C)C)C(=O)N2)c(C(=O)O)c1` (stereo not given) the outcome was “inactive”.
`Nc1c(Cl)cc([N+](=O)[O-])cc1Cl` was tested, and the AC50 was 74.2 µM (active).
`CCCSP(=O)(OCC)Oc1ccc(Br)cc1Cl` (stereo not given) was tested, and the outcome was “inactive”.
For `CNC(=O)Oc1cccc2c1OC(C)(C)O2`, the outcome was “inactive”.
`CCOP(=S)(Oc1cnc(C(C)(C)C)nc1)OC(C)C` (stereo not given) was tested, and the outcome was “inactive”.
In the case of `C#CC(C)(C)NC(=O)c1cc(Cl)cc(Cl)c1`, the AC50 is reported as 40.9 µM (active).

Source: PubChem BioAssay (EPA / NIEHS)
